The source made the active and inactive calls.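 How the source made its calls, unless noted: active means fluorescence slope higher than the sample average by over 3 SD (cut at about -0.22 in these data, passing the limit was not always enough); inactive means the rest.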
Assays:
[1] = inhibitors of TNFa-induced NFkB p65 translocation, primary screen, imaging, HUVEC, MLSMR starter and 10KST1 sets (AID 438;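 active means inhibition above 20% together with a positive visual image hit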;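 further: compound added about 3h40 before a 20 min TNFalpha stimulation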;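 on inhibition: signal is the nuclear over cytoplasmic p65 intensity ratio per well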); conditions: HUVEC TNFa-induced p65 nuclear translocation; cell count: measured here: nuclei count (cytotoxicity indicator), at 2.08 µM; inhibition: at 2 µM, stronger effect = higher value, 0% TNFa-plus-vehicle, 100% no-TNFa wells
[2] = inhibitors of mutant huntingtin aggregation, primary screen, imaging, exon1htt(103Q)mCFP cells, high-content imaging (AID 483;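 active means visual image review flags a hit and inhibition of aggregation exceeds 20%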;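 further: compound exposure lasted 3 days before fixation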;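 on nuclei count: percent of the per-plate median nuclei count of sample wells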); conditions: exon1htt(103Q)mCFP cell line, aggregate imaging, at 2 µM; inhibition of aggregation: stronger effect = higher value; nuclei count: measured here: cell count, toxicity
[3] = inhibitors of E-selectin induction by TNFa, primary screen, imaging, HUVEC, immunofluorescence, MLSMR starter and 10KST1 sets (AID 487;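 active means visually confirmed hit in the image check and inhibition above 20%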;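 on inhibition: signal is fraction of cell area covered by stained E-selectin grains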;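 on nuclei count: 100% = median nuclei count of all wells on the same plate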); conditions: HUVEC TNFalpha-induced E-selectin immunofluorescence imaging, at 2 µM; inhibition: stronger effect = higher value; nuclei count: measured here: cell number, toxicity
[4] = target: Voltage-gated potassium channel subunit beta-2 (Rattus norvegicus) (UniProt P62483); assay: KvBeta enzyme negative modulators, primary screen, biochemical, NADPH fluorescence (AID 622); conditions: recombinant KvBeta, 4-cyanobenzaldehyde reduction, at 10 µM, stronger effect = higher value;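 further: slope of raw intensity against log time taken from 70 to 1610 s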
[5] = target: Voltage-gated potassium channel subunit beta-2 (Rattus norvegicus) (UniProt P62483); assay: KvBeta positive modulators, primary screen, biochemical, NADPH fluorescence (AID 623;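 active means NADPH fluorescence slope more negative than the mean of all samples by about 3 SD, 99.7% confidence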;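 further: fluorescence intensity change per second fitted from 20 to 320 s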); conditions: Recombinant KvBeta, NADPH fluorescence decrease slope, 10 min; at 10 µM; stronger effect = lower value
[6] = target: Alpha-2C adrenergic receptor (Homo sapiens) (UniProt P18825); assay: modulators of alpha2C/GIRK thallium flux, primary screen, cell-based, HEK293 alpha2C/GIRK1/2 (AID 624;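 active means fluorescence slope after compound addition differing from the mean of all screened samples at 99.7% confidence, in either direction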;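 further: slope of fluorescence ratio to pre-addition baseline per second over 15 to 24 s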); conditions: thallium flux BTC fluorescence, at 10 µM, actives lie on both sides
[7] = inhibitors of Sendai virus-induced IRF3 signaling, primary screen, TLR/RLR signaling modifier project, cell-based, Sendai virus stimulus, luciferase, 10K MLSCN set (AID 602276;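 active means inhibition at or above 50% at 10 µM; inactive means inhibition below 50%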;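 further: firefly luciferase from ISG56 promoter only with Renilla not read in this screen; 0% = Sendai virus plus DMSO and 100% = medium plus DMSO without virus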); conditions: HEK293 RL24 IRF3 luciferase reporter, at 10 µM, stronger effect = higher value
[8] = inhibitors of poly I:C-induced TLR3 signaling, primary screen, cell-based, poly I:C stimulus, luciferase, 10K MLSCN set (AID 602277;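 active means inhibition of the reporter signal at or above 50%; inactive means inhibition below 50%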); conditions: HEK293-TLR3 RL24 IRF3 luciferase reporter, at 10 µM, stronger effect = higher value

Voltage-gated potassium channel subunit beta-2 (Rattus norvegicus), sequence (P62483 whole entry, looked up): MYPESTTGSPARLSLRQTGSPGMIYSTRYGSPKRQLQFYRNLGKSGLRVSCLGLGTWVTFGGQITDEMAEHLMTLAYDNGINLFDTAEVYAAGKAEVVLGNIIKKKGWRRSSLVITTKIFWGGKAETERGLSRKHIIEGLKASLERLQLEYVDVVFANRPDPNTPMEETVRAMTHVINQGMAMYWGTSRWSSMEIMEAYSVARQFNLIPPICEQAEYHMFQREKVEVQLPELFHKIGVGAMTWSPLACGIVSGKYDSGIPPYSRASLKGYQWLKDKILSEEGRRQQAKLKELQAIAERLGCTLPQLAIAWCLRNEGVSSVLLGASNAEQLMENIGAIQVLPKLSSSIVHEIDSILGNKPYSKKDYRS
Alpha-2C adrenergic receptor (Homo sapiens), sequence (P18825 whole entry, looked up): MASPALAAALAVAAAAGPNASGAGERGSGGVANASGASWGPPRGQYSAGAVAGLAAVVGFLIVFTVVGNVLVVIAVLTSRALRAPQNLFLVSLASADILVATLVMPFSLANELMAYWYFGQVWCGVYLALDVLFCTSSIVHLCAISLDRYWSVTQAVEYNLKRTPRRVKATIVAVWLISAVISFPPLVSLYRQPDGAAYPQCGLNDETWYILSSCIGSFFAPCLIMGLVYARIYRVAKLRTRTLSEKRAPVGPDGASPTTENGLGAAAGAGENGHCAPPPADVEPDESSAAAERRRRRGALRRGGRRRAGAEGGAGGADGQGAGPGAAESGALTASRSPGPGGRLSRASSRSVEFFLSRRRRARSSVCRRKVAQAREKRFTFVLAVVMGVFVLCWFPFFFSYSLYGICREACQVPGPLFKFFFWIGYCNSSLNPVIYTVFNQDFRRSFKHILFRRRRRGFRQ

Structure (SMILES)	cell count [1]	inhibition [1]	inhibition of aggregation [2]	nuclei count [2] [%]	inhibition [3]	nuclei count [3] [%]	fluorescence slope [4]	NADPH fluorescence slope [5]	slope [6]	inhibition [7]	inhibition [8]
Cc1cccc(N2CCN(C(=O)C3CCCN(S(=O)(=O)c4c(C)noc4C)C3)CC2)c1C (stereo unspecified)	599	-2.3% (inactive)	-11.6% (inactive)	102	-85.1% (inactive)	125	-0.571 (inactive)	-2.7e-05 (inactive)	0.00588 (inactive)	8.68% (inactive)	1.25% (inactive)
Cc1ccc(C(=O)CC2(O)C(=O)N(C)c3ccc(Br)cc32)c(C)c1 (stereo unspecified)	614	-5% (inactive)	-6.2% (inactive)	107	-23.2% (inactive)	123	-0.457 (inactive)	-5.1e-05 (inactive)	0.0058 (inactive)	15.6% (inactive)	31.5% (inactive)
COC(=O)c1ccccc1NC(=O)CSc1nc2c(c(=O)n(C)c(=O)n2C)n1C	470	1% (inactive)	-5.1% (inactive)	95.9	9.9% (inactive)	119	-0.382 (inactive)	2e-05 (inactive)	0.00766 (inactive)	-17.1% (inactive)	-34.2% (inactive)
Cc1nc2ncnn2c(N2CCC(C(=O)NC3CCCC3)CC2)c1Cc1ccccc1	400	2.7% (inactive)	-20.2% (inactive)	116	-87.8% (inactive)	117	-0.463 (inactive)	-0.000271 (inactive)	0.00426 (inactive)	5.2% (inactive)	25.7% (inactive)
Clc1cccc(N2CCN(Cc3nc(-c4ccccc4)no3)CC2)c1	716	-1.1% (inactive)	8.5% (inactive)	112	-43.3% (inactive)	122	-0.541 (inactive)	-9e-05 (inactive)	0.00744 (inactive)	2.81% (inactive)	29.2% (inactive)
Cc1cc(=O)oc2cc(OCC#N)ccc12	823	-2.9% (inactive)	-19.8% (inactive)	95.4	-66.4% (inactive)	128	-0.521 (inactive)	-3.5e-05 (inactive)	0.0067 (inactive)	8.92% (inactive)	27.1% (inactive)
CCS(=O)(=O)N1CCCC(C(=O)NCc2ccccc2Cl)C1 (stereo unspecified)	257	-1.9% (inactive)	-1.1% (inactive)	107	-15.6% (inactive)	112	-0.608 (inactive)	-1.9e-05 (inactive)	0.00474 (inactive)	3.16% (inactive)	-6.49% (inactive)
CCC(C)C(=O)Nc1nc2c(s1)C(=O)CC(C)(C)C2 (stereo unspecified)	612	6.9% (inactive)	-4.2% (inactive)	102	-8.8% (inactive)	115	-0.553 (inactive)	-2.6e-05 (inactive)	0.00723 (inactive)	-7.18% (inactive)	-6.11% (inactive)
O=C(OCC(=O)c1ccc[nH]1)c1ccc(S(=O)(=O)N2CCCCC2)cc1	314	22.9% (inactive)	1.5% (inactive)	96.8	-31.1% (inactive)	98	-0.444 (inactive)	-4.5e-05 (inactive)	0.00419 (inactive)	2.97% (inactive)	29.4% (inactive)
CN(C)CCCNC(=O)c1ccc(CN(c2ccccc2)S(C)(=O)=O)cc1	641	1% (inactive)	-1.7% (inactive)	101	25.8% (inactive)	84.7	-0.43 (inactive)	-0.000115 (inactive)	0.00575 (inactive)	8.82% (inactive)	24.2% (inactive)
Cc1cc(C)c2[nH]c(=O)c(C(c3nnnn3Cc3ccc4c(c3)OCO4)N3CCC(C)CC3)cc2c1 (stereo unspecified)	716	-1.6% (inactive)	2.1% (inactive)	98.1	70% (inactive)	73.2	-0.428 (inactive)	6.4e-06 (inactive)	0.0051 (inactive)	-4.82% (inactive)	18.2% (inactive)
CCOc1ccc(N(CC(=O)NCc2ccco2)S(=O)(=O)c2ccc(OC)c(OC)c2)cc1	429	3.5% (inactive)	-2.6% (inactive)	110	-45.5% (inactive)	110	-0.409 (inactive)	4.2e-05 (inactive)	0.0072 (inactive)	3.08% (inactive)	30.5% (inactive)
Cc1ccc(CSc2nc3c(c(=O)[nH]2)CCC3)cc1	423	11.5% (inactive)	-3.3% (inactive)	103	4.9% (inactive)	103	-0.363 (inactive)	-2.9e-05 (inactive)	0.00659 (inactive)	-0.266% (inactive)	8.89% (inactive)
O=C(NC1CCCC1)C(c1cccs1)N(Cc1ccco1)C(=O)Cn1nnc(-c2cccs2)n1 (stereo unspecified)	482	-3.3% (inactive)	-7.1% (inactive)	102	3.8% (inactive)	101	-0.487 (inactive)	-3.1e-05 (inactive)	0.00489 (inactive)	20.2% (inactive)	23.1% (inactive)
C/C(Nc1cccc(F)c1)=C(/C#N)C(N)=O	640	3.4% (inactive)	1.6% (inactive)	104	48.6% (inactive)	106	-0.361 (inactive)	-3.8e-05 (inactive)	0.00545 (inactive)	-10.6% (inactive)	-10.3% (inactive)
CCc1nc(N)c(C#N)c(-c2ccc(OC)c(OC)c2)c1C	628	-4.4% (inactive)	-13.8% (inactive)	98.5	-37% (inactive)	111	-0.384 (inactive)	1e-05 (inactive)	0.00633 (inactive)	16.9% (inactive)	21.8% (inactive)
CCc1nnc2c3cnn(-c4ccccc4)c3ncn12	402	-2.9% (inactive)	-11.8% (inactive)	103	-25.5% (inactive)	125	-0.616 (inactive)	7.6e-06 (inactive)	0.00633 (inactive)	-19% (inactive)	-77% (inactive)
O=C(Nc1nc(-c2ccncc2)cs1)C1COc2ccccc2O1 (stereo unspecified)	646	-4.9% (inactive)	-3.1% (inactive)	118	-28.4% (inactive)	119	-0.608 (inactive)	-3.7e-05 (inactive)	0.00702 (inactive)	-5.76% (inactive)	-29.4% (inactive)
C=C(C)COc1ccc(-c2n[nH]c(C)c2-c2ccccc2)c(O)c1	456	-8% (inactive)	3.7% (inactive)	99.2	0.8% (inactive)	81.8	-0.46 (inactive)	-3.2e-05 (inactive)	0.00246 (inactive)	-6.65% (inactive)	11.2% (inactive)
O=C(Nc1ncc2c(n1)CC(c1ccccc1)CC2=O)c1ccco1 (stereo unspecified)	572	-8.6% (inactive)	-5.3% (inactive)	99.5	-3.8% (inactive)	86	-0.534 (inactive)	-5.7e-06 (inactive)	0.00546 (inactive)	9.1% (inactive)	9.67% (inactive)
Cc1ccccc1Cn1nc(C)c(NC(=O)c2noc3c2CCc2ccccc2-3)c1C	720	2.9% (inactive)	4.7% (inactive)	78.3	-88.7% (inactive)	108	-0.588 (inactive)	4e-06 (inactive)	0.00754 (inactive)	8.23% (inactive)	0.0552% (inactive)
CCc1nc(N)c(C#N)c(-c2ccncc2)c1C	598	6.3% (inactive)	-19.7% (inactive)	100	-24.5% (inactive)	106	-0.605 (inactive)	-3.1e-05 (inactive)	0.00327 (inactive)	9.38% (inactive)	19.4% (inactive)
COc1ccc(OCCOC(=O)c2cccs2)cc1	367	14.9% (inactive)	-30.1% (inactive)	100	-11.5% (inactive)	112	-0.604 (inactive)	7.3e-06 (inactive)	0.00778 (inactive)	-2.79% (inactive)	4.6% (inactive)
CCn1cc(SCC(=O)Nc2cc(C)on2)c2ccccc21	760	-15.1% (inactive)	-0.1% (inactive)	60.4	29.9% (inactive)	86.4	-0.494 (inactive)	-2.7e-05 (inactive)	0.00702 (inactive)	26.7% (inactive)	25.1% (inactive)
O=S(=O)(NCc1ccc(Cl)cc1)c1cnc[nH]1	468	5% (inactive)	-5.7% (inactive)	96.7	-182% (inactive)	129	-0.538 (inactive)	-2e-05 (inactive)	0.00614 (inactive)	-8.39% (inactive)	-18.3% (inactive)
CCOc1ccc(-c2nc(C#N)c(N3CCN(C)CC3)o2)cc1	447	7.9% (inactive)	-9.4% (inactive)	102	-123% (inactive)	127	-0.415 (inactive)	-1.8e-05 (inactive)	0.00522 (inactive)	10.5% (inactive)	11% (inactive)
